PLK1 PBD block: inhibitors of human PLK1 polo-box domain binding | P53350 | Plk1 PBD binding of FITC phosphopeptide, fluorescence polarization | Potency, µM, inactives show max response, negative = inhibition, most hits filed as inhibitors | hit rate 2.8% among 360,000 | AID 720504; also: series mostly up to about 57 µM; nearly all actives have a fitted effect of over 65% in size
DT40 TDP1 no CPT: qHTS for Inhibitors of human tyrosyl-DNA phosphodiesterase 1 (TDP1): qHTS in cells in absence of CPT. hit rate 15% among 420,000. AID 686978, 2013. DT40 Tdp1-/- hTDP1 cells, no CPT, ATP luminescence, 48 h. Potency, µM (titrated, usually from 46.2 µM), inactives show at the highest dose activity change, negative = growth inhibition, hits mostly inhibitors; also: nearly all actives have a fitted effect of over 55% in size
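Readout: luminescence from CellTiter-Glo after 30 min in the dark at RT. Cells: DT40 Tdp1-/- with stable hTDP1, 400/well. Exposure: compounds alone, ≥48 hr, 37 °C.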
KAT2A inh: GCN5L2 (KAT2A) acetyltransferase inhibition; Potency, µM (highest dose often 58.9 µM), without a hit: top-dose activity change, negative = inhibition, actives largely listed as inhibitors; GCN5L2 HAT assay, ThioGlo1 CoA-SH fluorescence; Q92830; hit rate 0.21% among 390,000
Target sequence (Q92830 whole entry, looked up): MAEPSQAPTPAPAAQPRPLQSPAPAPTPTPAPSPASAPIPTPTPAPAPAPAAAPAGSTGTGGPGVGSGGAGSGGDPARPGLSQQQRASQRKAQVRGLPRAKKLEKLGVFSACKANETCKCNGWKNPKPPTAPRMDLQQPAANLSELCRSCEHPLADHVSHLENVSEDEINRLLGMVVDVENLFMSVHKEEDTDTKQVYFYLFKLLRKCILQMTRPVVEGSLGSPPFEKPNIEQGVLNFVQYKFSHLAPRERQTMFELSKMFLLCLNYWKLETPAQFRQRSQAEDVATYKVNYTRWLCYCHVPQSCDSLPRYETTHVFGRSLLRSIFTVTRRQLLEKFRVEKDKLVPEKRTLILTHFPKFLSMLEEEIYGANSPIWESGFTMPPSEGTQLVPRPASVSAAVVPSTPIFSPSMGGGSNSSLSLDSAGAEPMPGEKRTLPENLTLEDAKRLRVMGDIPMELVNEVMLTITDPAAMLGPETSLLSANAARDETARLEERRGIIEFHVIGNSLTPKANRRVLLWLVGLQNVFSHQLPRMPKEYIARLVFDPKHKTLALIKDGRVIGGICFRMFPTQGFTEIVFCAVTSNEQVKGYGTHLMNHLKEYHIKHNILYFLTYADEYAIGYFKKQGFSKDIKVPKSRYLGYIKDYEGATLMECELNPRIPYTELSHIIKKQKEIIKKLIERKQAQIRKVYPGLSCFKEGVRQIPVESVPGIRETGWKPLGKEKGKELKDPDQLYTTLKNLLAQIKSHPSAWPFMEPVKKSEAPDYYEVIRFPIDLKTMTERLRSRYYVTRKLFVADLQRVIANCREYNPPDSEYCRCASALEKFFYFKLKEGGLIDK
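Compounds, pin-transferred from DMSO stocks, meet 20nM GCN5L2 for 15 min before the reaction begins with H3(1-25) peptide (75uM) and acetyl-CoA (70uM). Thiol-reactive ThioGlo1 reports CoA release over 20 min at room temperature.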
TDP1 block: inhibitors of human tyrosyl-DNA phosphodiesterase TDP1. recombinant TDP1, AlphaScreen DNA substrate cleavage. Potency, µM (series often up to 130 µM), without a hit: at the top dose activity change, negative = inhibition, most hits filed as inhibitors. hit rate 0.28% among 350,000; also: nearly all actives have a fitted effect of over 40% in size
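Compounds were preincubated with Tdp1 (1 nM final) for 15 min at room temperature before substrate (15 nM final) started a 5 min reaction; beads (10 ug/ml final) were then added for 10 min before AlphaScreen detection.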
TDP1 cell CPT: growth inhibition of DT40 Tdp1-/-;hTDP1 cells with camptothecin (screen for TDP1 inhibitors) | chicken DT40 Tdp1-/-;hTDP1 cells + 20 nM CPT, ATP luminescence, 48 h | Potency, µM (titrated, usually from 46.2 µM), without a hit: at the top dose activity change, negative = growth inhibition, usual class: inhibitors | hit rate 12% among 420,000 | AID 686979; also: nearly all actives have a fitted effect of over 55% in size
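Chicken DT40 Tdp1-/- cells complemented with human TDP1, 400 cells/well, exposed to compounds plus 20 nM camptothecin for at least 48 h at 37 C; viability read as ATP content by CellTiter-Glo luminescence.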
VDR inh: vitamin D3 receptor (human) inhibition | Potency, µM, without a hit: max response, negative = inhibition, most hits filed as inhibitors | hit rate 0.93% among 400,000 | P11473 | VDR-SRC2-3 peptide fluorescence polarization, 2 h
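Signal is fluorescence polarization, reporting how far test compounds block the interaction of VDR with the SRC2-3 coregulator peptide after a 2 h room-temperature incubation.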
* hit, by the source's call; u = inconclusive; x = no result shown; [ ] = dose if it differs, or a comment. The list is not random: actives were taken first. Their share in the collection is about 18%. Calls follow the shape of the dose curve; as a rule, active = well fitted curve in the direction sought with a large enough effect; inconclusive = small, poorly fitted or top-dose-only effect, or another doubt; inactive = no such curve, though single readings can be large; an effect the other way counts as inactive or inconclusive. % is scaled to controls: 0 for no effect and ±100 for the full control effect; potency is read from the fitted curve at half-maximal effect.

SMILES	PLK1 PBD block	DT40 TDP1 no CPT	KAT2A inh	TDP1 block	TDP1 cell CPT	VDR inh
O=C(Nc1ccccc1N1CCN(c2ccccc2)CC1)c1ccccc1F	-15%	3.7µM*	-1%	-2%	u	14%
Nc1c(Cl)ncnc1N/N=C/c1cccc(O)c1	-7%	-7%	-2%	x	-18%	-26%
CC(C)[C@H](NS(=O)(=O)c1ccccc1)C(=O)OCC(=O)N1N=C(c2ccc(Cl)cc2)CC1c1ccco1 (stereo partly specified)	-15%	13µM*	-8%	5%	18µM*	-7%
COc1ncc2nc(-c3cccs3)c(=O)n(CCC#N)c2n1	x	3%	35µM*	x	1%	-7%
c1ccc2c(c1)nc(CN1CCOCC1)n1c3ccccc3nc21	-3%	16µM*	x	7%	13µM*	4%
O=C(/C=C/c1c(Cl)cccc1Cl)Nc1ccncc1	2%	21µM*	0%	1%	u	19%
CCOc1ccccc1N(CC(=O)Nc1ccccc1)S(=O)(=O)c1ccccc1	6%	26µM*	u	x	u	27%
CCCn1c2ccc(F)cc2c2nnc(SCCN3CCOCC3)nc21	u	u	-4%	x	18µM*	-16%
O=C(O)COc1ccccc1/C=C1\C(=O)Nc2ccc(Br)cc21	-29%	5%	-5%	x	12%	u
C/C(=N\NC(=O)c1cccc(N/N=C(\C)c2ccncc2)c1)c1ccncc1	27µM*	u	-11%	6%	21µM*	-20%
CC1Oc2ccccc2N(CC(=O)N2CCCCCC2)C1=O (stereo unspecified)	-9%	-8%	3%	2%	-29%	-11%
O=c1c(-c2cccs2)nc2ccccc2n1C(CCc1ccccc1)c1nc2ccccc2[nH]1 (stereo unspecified)	0%	u	x	x	u	x
COC(=O)c1cc(S(=O)(=O)NCc2cccc(OC)c2)cn1C	-4%	-2%	-7%	x	-29%	-7%
Cc1cccc(-c2nc3c(C#N)c[nH]n3c2NC2CCCCC2)c1	x	21µM*	-4%	6%	u	3%
COc1cc(-c2cc3nc(NCCOc4ccccc4)ccn3n2)cc(OC)c1OC	-1%	2.3µM*	x	x	2.6µM*	x
O=C1CCc2cc(S(=O)(=O)Nc3ccncc3)ccc2N1	x	x	x	1%	x	x
CCCN(CC(=O)Nc1ccccc1C)C(=O)Cc1coc2cc(C)ccc12	-5%	u	u	-2%	-11%	3%
CC12CCC(=O)N1C(C(=O)NCc1ccc(Cl)cc1Cl)CS2 (stereo unspecified)	-2%	-29%	3%	-2%	-15%	11%
Cc1cccc(Cn2c(=O)n(-c3ccccc3C)c(=O)c3c2c2cc(C)ccc2n3C)c1	x	21µM*	-1%	0%	23µM*	-1%
Cc1ccc(Cn2c(SCC(C)C)nc3c2c(=O)[nH]c(=O)n3C)cc1	24µM*	u	-5%	3%	-29%	-12%
Cc1ccc(OCC(=O)c2cc(C)n(CC(F)(F)F)c2C)c([N+](=O)[O-])n1	-9%	u	-9%	2%	-1%	-8%
CC1=NN(c2ccccc2)C(=O)/C1=C/C=C/C=C/N(C)C	42%	u	-17%	6%	u	-5%
COc1cccc(Cn2c(=O)c(-c3cn(C)c4ccccc34)nc3cnc(N4CCNCC4)nc32)c1	x	21µM*	-19%	x	7.3µM*	4%
COc1ccc(Cl)cc1C(=O)NNC(=O)c1cccs1	-2%	-17%	-8%	-1%	u	5%
COc1cccc(C(NC(C)=O)c2nc(-c3cccc(O)c3)cs2)c1 (stereo unspecified)	-11%	18µM*	x	x	23µM*	x
SMILES	PLK1 PBD block	DT40 TDP1 no CPT	KAT2A inh	TDP1 block	TDP1 cell CPT	VDR inh
O=C(c1ccc(S(=O)(=O)c2cccc(Cl)c2)c([N+](=O)[O-])c1)N1CCN(Cc2ccccc2)CC1	-1%	5.8µM*	-2%	9%	3.7µM*	-3%
O=c1cc(CN2CCN(c3ccccc3)CC2)c2ccccc2o1	-7%	-1%	x	x	-1%	x
O=C(NNC(=S)NC(=O)c1ccco1)c1ccc(NC(=O)c2ccccc2)cc1	-22%	21µM*	-14%	-14%	16µM*	7%
CCOC(=O)c1c(C)c(C(=O)NCc2ccco2)c(C)n1Cc1ccccc1	27µM*	u	5%	4%	u	u
CN(C)CCNc1c(N)c(=O)oc2ccccc12	-12%	u	-1%	-3%	u	9%
COc1ccccc1OCCCC(=O)Nc1nnc(C2CCCO2)s1 (stereo unspecified)	-7%	-1%	1%	4%	20%	-20%
CCOCCn1c(CN(Cc2ccccc2)Cc2ccccc2)nc2c1c(=O)n(C)c(=O)n2C	2%	u	-21%	9%	u	11%
Cc1ccc(-c2[nH]c3c(c2-c2c(-n4cccc4)n(C)c(=O)[nH]c2=O)c(=O)[nH]c(=O)n3C)cc1	x	-22%	-22%	-4%	3%	2%
O=C(Cn1c(/C=C/c2ccccc2)nc2ccccc21)Nc1ccc(F)cc1	19µM*	u	66%	-3%	-69%	u
CCOC(=O)C1=C(CCl)NC(=O)NC1c1ccc2c(c1)OCO2 (stereo unspecified)	-22%	2.6µM*	-7%	x	15µM*	-8%
CCOc1cc(-c2sc(Nc3ccccc3)n[n+]2C)ccc1OC	-10%	-23%	4%	x	u	-7%
Cc1cccc(C(=O)OCC(=O)NC(C)CCc2ccccc2)c1O (stereo unspecified)	-9%	-19%	10%	x	11%	-24%
O=c1c2sc3ccccc3c2n(Cc2cccc(F)c2)c(=O)n1Cc1ccccc1	x	16µM*	-5%	-4%	u	-12%
Cc1cc(Br)ccc1OCC(=O)NNC(=O)c1cnccn1	-12%	21µM*	4%	4%	u	-1%
CCN(CC)c1nc(-c2ccccn2)nc(-c2ccccc2)c1C#N	-10%	3.3µM*	1%	6%	18µM*	-1%
COc1ccc(C2C(=O)N(C3CCCCCC3)CC(=O)N2Cc2ccc(C)cc2)cc1OC (stereo unspecified)	x	23µM*	-2%	5%	23µM*	4%

Screens (PubChem BioAssay)
